Bioassay records deposited in PubChem BioAssay by National Center for Advancing Translational Sciences (NCATS).
Only some compounds are listed: those with a hit (about 12% of all), similar ones and a draw of the others.
HCV inh: qHTS Assay for Inhibitors of Hepatitis C Virus (HCV); Huh7.5.1 HCVcc-Cre infection, luciferase reporter, 44 h; Potency, µM (highest dose often 41.8 µM), hits mostly inhibitors; actives 3.4% (n = 340,000)
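Compounds are dispensed onto cells plated 4 h earlier at 1,000 per well, with HCVcc-Cre virus (about 0.5 moi) added next. Following 44 h of culture, luminescent signal is measured for 15 sec after 15 min with substrate at room temperature.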
Pf growth 96h: Primary qHTS for delayed death inhibitors of the malarial parasite plastid, 96 hour incubation; AID 504834, 2011; actives 6.9% (n = 320,000); P. falciparum luciferase reporter growth, 96 h; Potency, µM (titrated, usually from 28.7 µM), usual class: inhibitors
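Cell-based qHTS: luciferase-tagged P. falciparum in erythrocytes (2% hematocrit, 0.05% parasitemia final) incubated with compounds for 96 hours, 37 C, 5% CO2; luciferase detection reagent then added and luminescence measured.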
Pf growth 48h: Primary qHTS for delayed death inhibitors of the malarial parasite plastid, 48 hour incubation; Potency, µM (titrated, usually from 28.7 µM), actives largely listed as inhibitors; actives 5.9% (n = 310,000); P. falciparum luciferase growth in erythrocytes, 48 h
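Cell-based growth assay: transgenic P. falciparum expressing firefly luciferase, cultured in red cells within RPMI 1640 containing 0.5% w/v Albumax, 24 mM bicarbonate and gentamycin. A drop in luciferase activity indicates inhibition.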
AMA1 RON2 block: qHTS for Inhibitors of AMA1-RON; Towards Development of Antimalarial Drug Lead: Primary Screen. Plasmodium falciparum AMA1 (3D7) - RON2 peptide interaction. AlphaScreen AMA1-biotinylated RON2 peptide binding. Potency, µM (doses to about 58.2 µM), hits mostly inhibitors. actives 0.2% (n = 360,000); further: nearly all actives have a fitted effect of over 45% in size
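AMA1 (3D7) with his tag at 25 nM final met compounds first, then biotinylated RON2 peptide at 25 nM; detection used donor plus acceptor beads, 10 µg/mL apiece, read by AlphaScreen after 30 min at room temperature.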
SARS PLP yeast: qHTS of Yeast-based Assay for SARS-CoV PLP; S. cerevisiae expressing SARS-CoV PLpro, growth rescue; AID 485353, 2010; actives 0.19% (n = 330,000); Potency, µM (top dose mostly 32.9 µM), hits mostly activators; calls by dose curve; further: nearly all actives have a fitted effect of over 55% in size
NS1 function inh: qHTS Assay for Inhibitors of Influenza NS1 Protein Function; AID 2326, 2010; actives 0.4% (n = 270,000); Potency, µM (highest dose often 46.1 µM); calls by dose curve; further: actives are rising curves; nearly all actives have a fitted effect of over 50% in size
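In this qHTS, NS1 from influenza A is expressed in budding yeast, where it slows growth. Cells are switched from glucose to 2% galactose medium (pH 6.0, -URA), treated with compound, and growth recovery is read at OD600.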
Numbers stand for hits; . = inactive; ? = inconclusive; / = no result given; [ ] = another dose, or the depositor's remark. Unless noted, the call rests on the fitted dose curve; in most records, active means well fitted curve in the direction sought with a large enough effect; inconclusive means small, poorly fitted or top-dose-only effect, or another doubt; inactive means no such curve, though single readings can be large; an effect the other way counts as inactive or inconclusive.

SMILES | HCV inh | Pf growth 96h | Pf growth 48h | AMA1 RON2 block | SARS PLP yeast | NS1 function inh
Cc1cccc(NC(=O)C2CCCN(c3ncnc4c3nc3n4CCCCC3)C2)n1 (stereo unspecified) | . | ? | ? | . | . | .
CCOn1c(-n2nc(C)cc2C)nc2ccccc2c1=O | . | / | . | . | . | .
[2H]c1c([2H])c([2H])c(-c2nc(N3CCCCCC3)sc2C(=O)c2ccccc2)c([2H])c1[2H] | ? | 4.1µM | ? | . | . | .
COCc1cc(C)nc(SCC[N+](C)(C)CC(=O)c2ccccc2)c1C#N | . | . | ? | . | . | /
CCN(CC)c1ccc(S(=O)(=O)N2CCOCC2)cc1NC(=O)CSc1nncs1 | . | ? | ? | . | . | /
COc1cccc(-n2c(SC)nnc2-c2c[nH]c3ccccc23)c1 | . | 4.65µM | / | . | . | .
C/C(=N\Nc1nc2ccccc2[nH]1)c1ccc2c(c1)OCCO2 | ? | ? | 3.7µM | . | . | /
O=C(Cn1cnc2c(oc3ccccc32)c1=O)NCc1ccccc1 | . | . | . | . | . | .
CCOC(=O)CC1C(=O)NCCN1S(=O)(=O)c1cccc(C(F)(F)F)c1 (stereo unspecified) | . | ? | . | . | . | .
CC(=C/c1ccccc1)/C=N/n1c(C)n[nH]c1=S | . | 11.7µM | . | . | . | .
COc1ccccc1N(Cc1ccccc1)S(=O)(=O)c1cccc(C(=O)N2CCCCC2)c1 | . | / | / | . | . | /
Cc1cccc(OCCCC(=O)Nc2ccc(Cl)c(S(=O)(=O)N3CCOCC3)c2)c1 | 7.9µM | ? | ? | . | . | /
Cc1cc(=O)[nH]c(N/N=C/C(C)c2ccccc2)n1 (stereo unspecified) | . | . | . | . | . | .
COC(=O)C1=C(C(=O)OC)SC2(S1)C(C(=O)OC)=C(C(=O)OC)SC1=C2c2cc(C)cc(C)c2NC1(C)C | . | ? | 5.86µM | ? | / | .
CC1CCCN(CCCNC(=O)c2ccc3c(c2)N(Cc2cccc(Cl)c2)C(=O)c2ccccc2S3=O)C1 (stereo unspecified) | / | / | / | . | / | /
CCN(C[C@H]1N[C@@](CC)(C(=O)OC)[C@H]2C(=O)N(Cc3ccccc3)C(=O)[C@@H]12)C(=O)c1ccccc1 | .[8.37 µM] | / | / | . | . | /
Cc1cccn2c(=O)c3cc(C(=O)NC4CCCC4)c(=N)n(CCc4ccccc4)c3nc12 | . | 4.15µM | 0.465µM | . | . | .
Cc1onc(C(=O)N2CCN(Cc3ccccc3)CC2)c1[N+](=O)[O-] | .[8.37 µM] | 14.7µM | . | . | . | .
CCCNC(=O)CCc1c(C)nc2nc(C)nn2c1C | . | ? | . | . | . | /
COC(=O)C1=C(c2ccccc2OCc2ccccc2)C[C@@H]2CC[C@H]1N2C(=O)NCc1ccc(F)cc1 | 7.1µM | ? | 9.3µM | . | . | /
S=C(NCC1CCCO1)Nc1ccc(Nc2ccccc2)cc1 (stereo unspecified) | ? | 11.7µM | . | ? | . | .
CCN(CC)CCN(Cc1cc2cc3c(cc2[nH]c1=O)OCCO3)C(=S)NCC1CCCO1 (stereo unspecified) | . | . | . | . | . | .
COc1ccccc1N/C(N)=N/c1nc(CSc2ccc(C)cc2)cc(=O)[nH]1 | ? | ? | . | . | . | .
CO/N=C1\CN(c2nc3c(cc2F)c(=O)c(C(=O)O)cn3C2CC2)CC1CN (stereo unspecified) | / | 1.7µM | 1.9µM | / | / | /
Cc1noc(C)c1CSc1nc2sc3c(c2c(=O)n1C)CCCC3 | ? | 1.7µM | / | . | . | .
NNC(=O)c1csc(-c2ncc(C(F)(F)F)cc2Cl)n1 | . | . | . | . | . | .
Cc1nc2sccn2c(=O)c1CCN1CCC(=C(c2ccccc2)c2ccc(F)cc2)CC1 | .[8.37 µM] | 15µM | 15µM | / | . | ?
CCOc1ccc(-c2nnc(N(CC)C(=O)C3CCC3)s2)cc1 | ? | 6.57µM | ? | . | . | .
Cc1nn(CC(=O)N2CCc3ccccc3C2)c(C)c1Cl | . | ? | . | . | . | .
c1ccc(CN2CCN(c3ncnc4c3[nH]c3ccccc34)CC2)cc1 | 11.2µM | . | 0.928µM | . | . | .
